In the supplement of paper PMC3334620:
Over roughly 33,000 sequences, “E-score (-0.5 to 0.5)” has its median near -0.053; the highest 2% begin near 0.37. For the sample, the highest values were picked, then their nearest neighbours and some sequences at random.

Biological target: Hap1 (UniProt P0CE41)
Assay: PBM E-score (8-mer binding enrichment) (E-score (-0.5 to 0.5)); higher = stronger / more preferred TF binding
Details: protein concentration: 200 nM; construct: GST-DNA-binding domain
Method: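 Universal 'all 10-mer' protein binding microarrays (Agilent AMADID 015681) probed with GST-tagged S. cerevisiae TFs (full-length or DBD) made by in vitro transcription/translation (PURExpress), about 100-200 nM. Bound TF was detected with fluorescent anti-GST. Each ungapped 8-mer (which stands for itself and its reverse complement) is scored by the PBM enrichment score (E-score), a modified Wilcoxon-Mann-Whitney statistic from -0.5 to +0.5, computed with the Universal PBM Analysis Suite. Scale: above 0.35 generally sequence-specific binding.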

Chain of UniProt P0CE41 (P0CE41 whole entry): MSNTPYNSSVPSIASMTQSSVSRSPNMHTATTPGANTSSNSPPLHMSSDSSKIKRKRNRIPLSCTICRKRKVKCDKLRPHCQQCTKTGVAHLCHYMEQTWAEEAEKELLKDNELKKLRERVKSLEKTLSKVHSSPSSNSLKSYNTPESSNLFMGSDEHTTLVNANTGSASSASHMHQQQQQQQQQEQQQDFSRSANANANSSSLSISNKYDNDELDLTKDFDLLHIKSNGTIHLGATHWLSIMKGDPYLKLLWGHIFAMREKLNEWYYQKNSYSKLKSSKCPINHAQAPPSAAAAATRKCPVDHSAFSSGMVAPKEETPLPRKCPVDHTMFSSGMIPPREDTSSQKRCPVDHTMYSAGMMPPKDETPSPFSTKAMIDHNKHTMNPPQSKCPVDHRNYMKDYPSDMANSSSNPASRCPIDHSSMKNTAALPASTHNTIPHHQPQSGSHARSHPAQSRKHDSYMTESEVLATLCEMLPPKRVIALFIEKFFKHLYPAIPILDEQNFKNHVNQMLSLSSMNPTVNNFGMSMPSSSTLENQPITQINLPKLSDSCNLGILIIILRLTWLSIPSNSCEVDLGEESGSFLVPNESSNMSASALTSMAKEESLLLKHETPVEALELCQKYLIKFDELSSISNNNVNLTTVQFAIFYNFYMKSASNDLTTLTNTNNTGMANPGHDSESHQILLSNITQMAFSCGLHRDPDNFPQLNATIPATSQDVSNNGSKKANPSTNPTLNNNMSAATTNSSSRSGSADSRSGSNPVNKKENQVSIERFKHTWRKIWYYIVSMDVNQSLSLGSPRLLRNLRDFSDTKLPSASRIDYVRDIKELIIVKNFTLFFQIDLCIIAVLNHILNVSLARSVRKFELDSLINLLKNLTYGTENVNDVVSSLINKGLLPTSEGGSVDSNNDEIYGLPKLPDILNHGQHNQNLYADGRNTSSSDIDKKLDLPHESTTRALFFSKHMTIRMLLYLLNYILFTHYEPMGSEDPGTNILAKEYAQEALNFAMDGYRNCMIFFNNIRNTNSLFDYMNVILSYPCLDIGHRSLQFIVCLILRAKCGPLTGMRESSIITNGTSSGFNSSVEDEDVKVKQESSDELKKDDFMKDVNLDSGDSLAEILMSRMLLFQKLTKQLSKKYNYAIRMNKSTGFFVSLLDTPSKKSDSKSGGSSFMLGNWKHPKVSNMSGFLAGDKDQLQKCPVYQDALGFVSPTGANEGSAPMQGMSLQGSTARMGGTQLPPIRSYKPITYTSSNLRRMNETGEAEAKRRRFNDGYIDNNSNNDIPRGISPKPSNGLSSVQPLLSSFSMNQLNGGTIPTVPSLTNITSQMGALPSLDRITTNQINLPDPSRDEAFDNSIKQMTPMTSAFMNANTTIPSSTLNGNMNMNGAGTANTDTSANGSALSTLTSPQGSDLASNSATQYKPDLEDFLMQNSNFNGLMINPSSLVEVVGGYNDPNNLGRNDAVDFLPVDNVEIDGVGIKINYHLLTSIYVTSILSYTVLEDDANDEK

Row | Sequence | PBM E-score
1 | CGCTCACG | 0.118
2 | ACCGGGGA | 0.284
3 | AAGGAAGT | 0.113
4 | ATGAAACG | -0.0187
5 | CCTCGGCC | 0.346
6 | CTCGGATA | 0.371
7 | ATGTCCCG | 0.234
8 | CGTGCGAC | -0.0831
9 | ATTCCGTG | 0.294
10 | GATCCGAC | 0.273
11 | AGCTCCAA | -0.276
12 | ATACCCGC | 0.253
13 | AACAGGCT | -0.152
14 | AGTAGCAG | -0.173
15 | CCGGAGCA | 0.418
16 | CATGGTGA | -0.0558
17 | GATCCGTA | 0.225
18 | TCGCCCGA | 0.362
19 | TCTCCAGA | -0.0567
20 | ATTATCCA | -0.0526
21 | CATCACAG | -0.258
22 | GCCGGGAC | 0.185
23 | CTAACGGC | 0.184
24 | ATCCGGCA | 0.329

Row | Sequence | PBM E-score
25 | CTCCGGAA | 0.422
26 | TCACTTAA | -0.167
27 | CCGGAGTC | 0.356
28 | AGCTCCCG | 0.0669
29 | CGGAAAAG | 0.343
30 | AGCGAACT | -0.137
31 | CGGAGATA | 0.495
32 | ATCGGGTC | 0.343
33 | CATTTGCC | -0.0698
34 | AATTCCGC | 0.336
35 | GTTTCGGA | 0.389
36 | AACTATGG | -0.0562
37 | GCATCGGA | 0.383
38 | CTGCAGAC | -0.128
39 | ACCCCGAA | 0.377
40 | AATCGGGA | 0.159
41 | CTCCTCCA | -0.216
42 | GAATGCAC | -0.00315
43 | ACGCCCAA | -0.133
44 | ACCGCACG | -0.0174
45 | AGGGGCGG | 0.235
46 | AACGGAAA | 0.385
47 | ACCAGTGA | -0.18
48 | CGGATTAG | 0.305

Row | Sequence | PBM E-score
49 | AACCGGGA | 0.193
50 | GTTCCGGA | 0.383
51 | GGACCTAA | 0.371
52 | ACTCGTCG | -0.172
53 | ATCTGGCG | 0.0049
54 | CAGAAACC | -0.0171
55 | ACTCTTGG | -0.22
56 | GAGCCGGC | 0.339
57 | TCTCCAAA | -0.138
58 | CGGCGGAC | 0.38
59 | GATCCGCC | 0.29
60 | AGGGATGA | -0.133
61 | AACCCCGG | 0.456
62 | AAAAACTC | 0.0741
63 | ATCAGAGC | -0.0942
64 | GTCGCGAC | 0.244
65 | CGTTCCAG | -0.157
66 | CGGGCATA | 0.386
67 | AGAACATG | -0.0473
68 | CAAGATAA | -0.0149
69 | GACCGGAC | 0.41
70 | AGGCTCAT | -0.159
71 | AGCAGGAT | -0.0378
72 | CGGTGTTC | 0.235

Row | Sequence | PBM E-score
73 | GCGGGAAC | 0.212
74 | GACCGGTA | 0.243
75 | AAGCTCGG | 0.36
76 | CGGAGCTC | 0.313
77 | CGGCTTTA | 0.464
78 | GCTTCACC | -0.12
79 | CGGAAAAA | 0.4
80 | CGGGTTTC | 0.331
81 | AGTGCTAA | 0.0956
82 | GGTCCGCA | 0.3
83 | ATCCGATG | 0.277
84 | AACCGAGG | 0.148
85 | AGCGGAGG | 0.158
86 | CTCGGAAC | 0.31
87 | CTGGACAA | -0.215
88 | AAGTGACA | -0.105
89 | GCACTGGA | -0.275
90 | CGCAGTCA | -0.0499
91 | ACTCCCCG | 0.283
92 | AAGCGGAG | -0.0297
93 | AGGTTATA | -0.0688
94 | CCCCGGCC | 0.348
